Assay results as given in PMC12136788.
Numbering of substitutions follows the chain as printed. In all, about 24,000 sequences were measured (“enrichment r”: median about 0.99, highest 2% from about 3.7 on). The full list was thinned out, with the highest values kept by preference.

T1: UNK ZnF1-3 (human, UniProt Q9C0B0 31-174)
T1 sequence: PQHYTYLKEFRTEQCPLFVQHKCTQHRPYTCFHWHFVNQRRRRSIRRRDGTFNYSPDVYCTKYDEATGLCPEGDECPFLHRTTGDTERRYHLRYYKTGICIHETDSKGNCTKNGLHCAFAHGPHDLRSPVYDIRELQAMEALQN

B1: 201281127_201284068_384_CDS_ENSG00000196141_ENST00000360760|human|control|control (ssRNA)
RNA: GGGAGUUCUACAGUCCGACGAUCCGGCUGCAGGGGCCCUGCCUCAGGCCUCUCCACCUUGUCUUUAGCAUCUUUGUUGCCUUGAUGCUGCUUGGACUUGCUUCUUUUUCUUUUAUUGUUCUUCUUUUUUCCUGUCAUAUUCCACAACAGAGGAUUGAGCAUCA
B2: chr4:144460044:144460045:+_ENSG00000153147_ENST00000283131|hu_mus|hu_hu_hu_mus_False|1_78 (ssRNA)
RNA: GGGAGUUCUACAGUCCGACGAUCACGGUCCAUAGCCUGAAGAUCAACUUGCGGAUUCCAAUCAGAAUCAUAUAAAAUGACUACAUCAGCAGUUGCAAGAUUGAUGCCCAGACCACCAGCACGUGUGCUUAGCAUAAAAACAAACAACAGAGGAUUGAGCAUCA
B3: 32049908_32050383_1188_CDS_ENSMUSG00000039262_ENSMUST00000036691|mouse|control|control (ssRNA)
RNA: GGGAGUUCUACAGUCCGACGAUCUUCUUUCCCAUCUUGGUCGUUCAUCUGGAACUGUCUGAAAGGAACACGGGGUUCCAGGCGGAGCUGAGGAAGGGGAAAAGAGCUUCGUUCCACCGUAGUCUGGUUCUCUGAUGACUGUGGCAACAGAGGAUUGAGCAUCA
B4: chr16:1859243:1859244:-_ENSG00000063854_ENST00000397353|hu_mus|FALSE|FALSE (ssRNA)
RNA: GGGAGUUCUACAGUCCGACGAUCAAUUAACUGAAAAGUAGACUGUCCUGCAUUAGCAGCAGGCCAGUCGGUUAGAAGUCCCUGUCCCAGCGUGGGUGUGCCUCAGUCCCGAGGCACCUUGAACUGGUCCUUCUCCCUGCGGAUCAACAGAGGAUUGAGCAUCA
B5: chr2:122485053:122485054:-_ENSG00000155438_ENST00000285814|hu_mus|FALSE|FALSE (ssRNA)
RNA: GGGAGUUCUACAGUCCGACGAUCUAAGCCUGAGUUUCAUAAGGAUAGUAAAACUGAGGGACCGAUGAAGCCUGAAGACAAAUUCAGGACAGGAAAGGGCACAGUCAGGUUCCCAGUGGCUUUCCUCACUGGAAAACCAAACAUCAACAGAGGAUUGAGCAUCA
B6: chr10:70021928:70021929:-_ENSMUSG00000037747_ENSMUST00000162251|mus_hu|motif|central (ssRNA)
RNA: GGGAGUUCUACAGUCCGACGAUCAUGCUUCAGUGGAAAACAUCUGGUGAUAAAAAUGGACAACAGAGGACCAAUGCUCCGGAGGGAGGAAAAGGGGCUGAGUAAGAAUAAGAAAAGUGGGCAUUAACGUCCAACACUGAUAUUCAACAGAGGAUUGAGCAUCA
B7: chr17:35122734:35122735:+_ENSMUSG00000007050_ENSMUST00000114011|mus_mus|FALSE|FALSE (ssRNA)
RNA: GGGAGUUCUACAGUCCGACGAUCUCCAUCCCUCAAAUGUAUUACAUGUCGCCACGGAAGGGCUUAGGAUGCUGCUCCCAUCUCCAGGAAAGAUGAGAAAAAGGUACAGACUGGGAGCCAGUCCAGGACCAUUCUGCAGUUCCUCAACAGAGGAUUGAGCAUCA
B8: 181288587_181288707_5387_3pUTR_ENSMUSG00000000826_ENSMUST00000072334|mouse|control|control (ssRNA)
RNA: GGGAGUUCUACAGUCCGACGAUCUCAUAAUCCAGUGGCUUGGUUUGGCCAUUAAGACCAGAGGACAUGGUUACUUGCUCUGGAGUAAAAAGCUAGAGCUGUUAGGCAAGAAUUCAACCACUAAGGGGCCAGACACUGUGAGGGCAACAGAGGAUUGAGCAUCA
B9: chr10:70021928:70021929:-_ENSMUSG00000037747_ENSMUST00000162251|mus_hu|FALSE|FALSE (ssRNA)
RNA: B6 RNA with G80U, G81A
B10: chr10:70021928:70021929:-_ENSMUSG00000037747_ENSMUST00000162251|mus_mus|motif|central (ssRNA)
RNA: GGGAGUUCUACAGUCCGACGAUCAUGCAUGCUUCAGUGGGGACAUCUGAUGGCAGAUGGACAACAGAGGGUAAUGCUCCGGUGGGAAGACAGGGUGUGUGGGGCGGGGAAGGGGCGAAAGUGGUGUUAGCGUCCGACACUGAUCAACAGAGGAUUGAGCAUCA
B11: chr11:54532911:54532912:-_ENSMUSG00000052298_ENSMUST00000064104|mus_mus|motif|central (ssRNA)
RNA: GGGAGUUCUACAGUCCGACGAUCGCAGAGGGGCUGGAGGUGCAAUGAAAAGGCUUAAAAUGGAAAAAUUACAAUACAGUGCGGGCAGUCACAGAAAAGACCAUGCUAAGAUCCGAUCCAUGUCAAUUAAACAUUGAAAAUUCACAACAGAGGAUUGAGCAUCA
B12: chr19:15981513:15981514:-_ENSMUSG00000024640_ENSMUST00000025542|mus_hu|motif|central (ssRNA)
RNA: GGGAGUUCUACAGUCCGACGAUCUAAAGCAUCAUCUCCUUUGGCAUUGCCAAUGCGGAAUGGAAUAUUCAUCUUGCUUCGGUUUUGGGGCUCCACUGGACAAACGUAGAAUCCUUGAGAAUUAUCAAUAAUCUCAUAAAUUGUCAACAGAGGAUUGAGCAUCA
B13: chr19:16212804:16212805:+_ENSG00000167460_ENST00000300933|hu_mus|hu_hu_hu_mus_False|18_68 (ssRNA)
RNA: GGGAGUUCUACAGUCCGACGAUCAACAAUUCUGGAGUGAAGGAAAGAUGUAACAUGGAACAGCAUUCCAUCUAUUACAGAAGGCACAUGGGCAACAAUGAUCACCCCAGCAUUCUCCUACGUUGACCUUAAAGACAAUCUGUUCAACAGAGGAUUGAGCAUCA
B14: 19988787_19988907_277_5pUTR_ENSG00000144566_ENST00000273047|human|control|control (ssRNA)
RNA: GGGAGUUCUACAGUCCGACGAUCCGGCGUCGCCUGCUCUUAGCGCCGCUCCCCUCACACUGGACUGUGCGGGGCUCGUGCCGUGGUGCCGCCCCUGUCGGGCUCCGUCUCCGCCUCUCGCCGCUCCCCCUUCCUCUUUCCUUUCAACAGAGGAUUGAGCAUCA
B15: 178098831_178098951_708_CDS_ENSG00000116044_ENST00000397062|human|control|control (ssRNA)
RNA: GGGAGUUCUACAGUCCGACGAUCGAAAAAGGCUUUCUCUUGCUCCUUUUGGAGUUGUUCUUGUCUUUCCUUUUCAAGUUUUUUCUGUUUUUCCAGCUCAUACUCUUUCCGUCGCUGACUGAAGUCAAAUACUUCUCGACUUACCAACAGAGGAUUGAGCAUCA
B16: chr10:1038518:1038519:+_ENSG00000107937_ENST00000545048|hu_hu|hu_hu_hu_mus_False|68_68 (ssRNA)
RNA: GGGAGUUCUACAGUCCGACGAUCCAGUCUGUCAUGGUAAUUCUGUUGAGUAAAUUUGACUUUUCUCAUGUAAAAAUGUCGAAUCCGAUGAAUUUGAUAAUGUUUAUGAAUAACCGUUGGAGUCUUUCGUUGAGUCUUGGAUAACAACAGAGGAUUGAGCAUCA
B17: chr8:30550554:30550555:-_ENSG00000104687_ENST00000414019|hu_mus|FALSE|FALSE (ssRNA)
RNA: GGGAGUUCUACAGUCCGACGAUCGCCGGCAUUCUCCAGUUCCUCGGUGCAGUUGGAACUGAUGAGUGAAUCAAAAUUUCUCAGUACCUUAUCAUGCCUGAUCAUAAGAGAUGUCUUGGAGCCCAGGGCAGAGAGGAUGCCCGCCAACAGAGGAUUGAGCAUCA
B18: chr6:106728040:106728041:+_ENSMUSG00000013736_ENSMUST00000057578|mus_mus|FALSE|FALSE (ssRNA)
RNA: GGGAGUUCUACAGUCCGACGAUCAGGAGCCACACCAAGAUCAUAGAUCAGGUGGAUCAAAUGGUUUACAUGGUCACCAGUAAGAAUUUUCUUCAGUUCUACCCAAAUCCUCUCUCCUGAUAUUCCAGCCAAACCUUUGGCAUUCAACAGAGGAUUGAGCAUCA
B19: chr22:19452774:19452775:-_ENSG00000070010_ENST00000399523|hu_hu|hu_hu_hu_mus_False|88_108 (ssRNA)
RNA: GGGAGUUCUACAGUCCGACGAUCCUUUUCAUUAUAGUUGAUAGCAAUCACAUCCCCAGUCGUCAGACAGGCGAAGUUUCUCAAUGCAUUUUCUAAUACCGCUUUAGGGUUGGUAAUAUCCAGGAAGUCUGGGCUCUGAGGCUGCAACAGAGGAUUGAGCAUCA
B20: chr7:148083511:148083512:+_ENSMUSG00000025487_ENSMUST00000026560|mus_mus|motif|central (ssRNA)
RNA: GGGAGUUCUACAGUCCGACGAUCCAAAUCCAGCACUCGCGGCUGCACCCACGUCAUGUGAACCCGCUUGUCCACCUCGUCGGUGCUGCCUCUCACCAGCCCCACCGAGAGUGCCUUCAUCACCAGCAACUCCACCUUGUUGACCAACAGAGGAUUGAGCAUCA
B21: chr16:46836887:46836888:-_ENSG00000155330_ENST00000285697|hu_mus|motif|central (ssRNA)
RNA: GGGAGUUCUACAGUCCGACGAUCACCAACAGAGUUUGAAGACAAAUAUCAGAGAAUAAGUCUUUGAUUGAUAAUUUUUCGGUUUAUUUCUGCCAAGGCAACUGAAAACACGAAAGCCUUCUCAUCAGAGAGGUUAGCAUAGAUCAACAGAGGAUUGAGCAUCA
B22: chr12:48362563:48362564:+_ENSG00000134291_ENST00000256686|hu_hu|hu_hu_hu_mus_False|68_108 (ssRNA)
RNA: GGGAGUUCUACAGUCCGACGAUCUCCGAAGGGUGAAUCGAUAGACCCUUGCGGGGGAAACUGUAAUAAUUCUAACUGGGGAAGGAAAAGAAACGCCAAAAACUUUCCAAAAAGCGGGGGUGGGGUGAGGCGGGAGGGGGAGGUCAACAGAGGAUUGAGCAUCA
B23: 118497214_118499730_2480_CDS_ENSG00000065183_ENST00000349139|human|control|control (ssRNA)
RNA: GGGAGUUCUACAGUCCGACGAUCAUAAGAGAAAGGCAGCACAAGUAGAGAUUCUUCCAGCUCACUCGACUUGAUCCCUUUAAAAAUCUCUAAUACAUAAGCUGAAGGUGAGAUACUGCCAUAAGCCAUUAGGAUGGGGUUGCUCAACAGAGGAUUGAGCAUCA
B24: chr9:127911758:127911759:-_ENSG00000119414_ENST00000373547|hu_mus|motif|central (ssRNA)
RNA: GGGAGUUCUACAGUCCGACGAUCUCUCAAACGAGUCCAAGGUGGGGUAGGAGGAGUGACAAAACUGAUAGAAAAACACUGCGGUUGACACCAUAACAAACAAUAAAUUUAGAUAAUUUAAAAUUAAAAAAAAAGGCAAGAGGCCAACAGAGGAUUGAGCAUCA
B25: chr9:127911758:127911759:-_ENSG00000119414_ENST00000373547|hu_mus|FALSE|FALSE (ssRNA)
RNA: B24 RNA with G82U, G83A
B26: chr12:48362563:48362564:+_ENSG00000134291_ENST00000256686|hu_hu|hu_hu_hu_mus_False|1_68 (ssRNA)
RNA: GGGAGUUCUACAGUCCGACGAUCUCCGUCAAGCCCUUCGAUAGACCCUUGCGGGGGAAACUGUAAUAAUUCUAACUGGGGAAGGAAAAGAAACGCCAAAAACUUUCCAAAAAGCGGGGGUGGGGUGAGGCGGGAGGUUGGGAACAACAGAGGAUUGAGCAUCA
B27: chr12:48362563:48362564:+_ENSG00000134291_ENST00000256686|hu_hu|hu_hu_hu_mus_False|68_68 (ssRNA)
RNA: B26 RNA with U137G, U138G, G140A, A142G, A143U

molecular target: T1, UNK ZnF1-3; assay: nsRBNS (natural sequence RNA bind-n-seq); RBNS binding buffer (assumed for nsRBNS): 25 mM Tris pH 7.5, 150 mM KCl, 3 mM MgCl2, 0.01% Triton X-100, 500 ug/ml BSA, 20 U/ml SUPERase-In, 4 C; UNK is unkempt and MSI1 is Musashi-1; names of the RNAs are library labels; protein concentration not given here; high values mean tight binding

Binder	binding signal
B1	0.308 enrichment R
B2	1.34 enrichment R
B3	0.807 enrichment R
B4	0.931 enrichment R
B5	0.908 enrichment R
B6	4.93 enrichment R
B7	1.03 enrichment R
B8	1.11 enrichment R
B9	4.68 enrichment R
B10	1.77 enrichment R
B11	4.45 enrichment R
B12	0.859 enrichment R
B13	0.856 enrichment R
B14	0.72 enrichment R
B15	0.134 enrichment R
B16	0.535 enrichment R
B17	1.28 enrichment R
B18	0.982 enrichment R
B19	0.864 enrichment R
B20	0.75 enrichment R
B21	0.868 enrichment R
B22	3.2 enrichment R
B23	1.8 enrichment R
B24	14 enrichment R
B25	10.5 enrichment R
B26	3.33 enrichment R
B27	4.07 enrichment R
